We go through 20 molecules from publication PMC9911399, “Two distinct binding modes provide the RNA-binding protein RbFox with extraordinary sequence specificity”.

T1: RBFOX1 RRM (Homo sapiens, UniProt Q9NWB1 109-208)
T1 sequence: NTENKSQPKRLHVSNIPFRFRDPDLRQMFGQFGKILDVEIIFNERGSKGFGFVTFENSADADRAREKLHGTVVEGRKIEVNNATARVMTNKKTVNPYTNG

B1: CCCAAGA (DNA:RNA)
RNA: GGGAGACCGGAAUUCAGAUUGUCCCCCAAGAUUAAAUCCCGUCGUAGCCACCA
DNA 1: CAATCTGAATTCCGGTCTCCC
DNA 2: TGGTGGCTACGACGGGATT
B2: UCGCCGG (DNA:RNA)
RNA: B1 RNA with C25U, C27G, A28C, A29C, A31G
DNA 1: CAATCTGAATTCCGGTCTCCC
DNA 2: TGGTGGCTACGACGGGATT
B3: CUAGUGU (DNA:RNA)
RNA: B1 RNA with C26U, C27A, A28G, A29U, A31U
DNA 1: CAATCTGAATTCCGGTCTCCC
DNA 2: TGGTGGCTACGACGGGATT
B4: UGCUCCU (DNA:RNA)
RNA: B1 RNA with C25U, C26G, A28U, A29C, G30C, A31U
DNA 1: CAATCTGAATTCCGGTCTCCC
DNA 2: TGGTGGCTACGACGGGATT
B5: GAUCGAC (DNA:RNA)
RNA: GGGAGACCGGAAUUCAGAUUGUCCGAUCGACUUAAAUCCCGUCGUAGCCACCA
DNA 1: CAATCTGAATTCCGGTCTCCC
DNA 2: TGGTGGCTACGACGGGATT
B6: GAGAGCC (DNA:RNA)
RNA: B5 RNA with U27G, C28A, A30C
DNA 1: CAATCTGAATTCCGGTCTCCC
DNA 2: TGGTGGCTACGACGGGATT
B7: GCAUAGU (DNA:RNA)
RNA: B1 RNA with C25G, C27A, A28U, A31U
DNA 1: CAATCTGAATTCCGGTCTCCC
DNA 2: TGGTGGCTACGACGGGATT
B8: GCAUGUU (DNA:RNA)
RNA: B5 RNA with A26C, U27A, C28U, A30U, C31U
DNA 1: CAATCTGAATTCCGGTCTCCC
DNA 2: TGGTGGCTACGACGGGATT
B9: ACGCAUC (DNA:RNA)
RNA: B1 RNA with C25A, C27G, A28C, G30U, A31C
DNA 1: CAATCTGAATTCCGGTCTCCC
DNA 2: TGGTGGCTACGACGGGATT
B10: CGCAUUG (DNA:RNA)
RNA: B1 RNA with C26G, A29U, G30U, A31G
DNA 1: CAATCTGAATTCCGGTCTCCC
DNA 2: TGGTGGCTACGACGGGATT
B11: GCAAUGU (DNA:RNA)
RNA: B1 RNA with C25G, C27A, A29U, A31U
DNA 1: CAATCTGAATTCCGGTCTCCC
DNA 2: TGGTGGCTACGACGGGATT
B12: CCGCAUG (DNA:RNA)
RNA: B1 RNA with C27G, A28C, G30U, A31G
DNA 1: CAATCTGAATTCCGGTCTCCC
DNA 2: TGGTGGCTACGACGGGATT
B13: ACGCAUG (DNA:RNA)
RNA: B1 RNA with C25A, C27G, A28C, G30U, A31G
DNA 1: CAATCTGAATTCCGGTCTCCC
DNA 2: TGGTGGCTACGACGGGATT
B14: ACGCAUA (DNA:RNA)
RNA: B1 RNA with C25A, C27G, A28C, G30U
DNA 1: CAATCTGAATTCCGGTCTCCC
DNA 2: TGGTGGCTACGACGGGATT
B15: GCCAUGU (DNA:RNA)
RNA: B1 RNA with C25G, A29U, A31U
DNA 1: CAATCTGAATTCCGGTCTCCC
DNA 2: TGGTGGCTACGACGGGATT
B16: GCAUUGU (DNA:RNA)
RNA: B1 RNA with C25G, C27A, A28U, A29U, A31U
DNA 1: CAATCTGAATTCCGGTCTCCC
DNA 2: TGGTGGCTACGACGGGATT
B17: CGCAUGU (DNA:RNA)
RNA: B1 RNA with C26G, A29U, A31U
DNA 1: CAATCTGAATTCCGGTCTCCC
DNA 2: TGGTGGCTACGACGGGATT
B18: CCCCGCA (DNA:RNA)
RNA: B1 RNA with A28C, A29G, G30C
DNA 1: CAATCTGAATTCCGGTCTCCC
DNA 2: TGGTGGCTACGACGGGATT
B19: UCCGUCU (DNA:RNA)
RNA: B1 RNA with C25U, A28G, A29U, G30C, A31U
DNA 1: CAATCTGAATTCCGGTCTCCC
DNA 2: TGGTGGCTACGACGGGATT
B20: GGCAGGC (DNA:RNA)
RNA: B1 RNA with C25G, C26G, A29G, A31C
DNA 1: CAATCTGAATTCCGGTCTCCC
DNA 2: TGGTGGCTACGACGGGATT

Numbering of substitutions follows the chain as printed; changes in the protein carry UniProt numbers. The full ranking holds about 16,000 sequences; the median of “ka relative to ugcaugu” is about 0.0091, and the highest 2% start at about 0.032. Only a selection was taken, and the highest values are over-represented in it overall.

The assay concerns the target T1, RBFOX1 RRM. In words: EMSA; HiTS-Eq, 1 nM pool, 10 min; buffer printed only for the single-RNA assays: 10 mM Tris pH 7.5, 150 mM NaCl, 3.4 mM EDTA, 0.001% NP-40, 30 C. To be noted: tags: His6 N-terminal (pET28a); label: 5' 32P. An outline of the steps: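 Purified RbFox RRM, wild type or mutant, was incubated for 10 min in 50 µL with 1 nM of a 5′-radiolabelled RNA pool carrying 7 randomized nucleotides, whose flanks were annealed to DNA oligonucleotides, over a series of increasing protein concentrations. Unbound RNA was resolved on 8% native PAGE, cut out, reverse-transcribed, barcoded by PCR and sequenced on an Illumina HiSeq 2500. Relative association constants were derived from changes in read counts for each RNA species versus the control reaction and normalised to the cognate motif.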
For the molecule B1, the binding signal was 0.00241 KA relative to UGCAUGU. In the case of B2, the binding signal is 0.0169 KA relative to UGCAUGU. With B3, the binding signal is 0.0159 KA relative to UGCAUGU.

Consider B4, for which the binding signal is 0.0145 KA relative to UGCAUGU. As to B5, the binding signal was 0.0165 KA relative to UGCAUGU.

For B6, the binding signal is 0.0145 KA relative to UGCAUGU. Take B7: the binding signal is 0.0104 KA relative to UGCAUGU. The figure for B8 is 0.635 KA relative to UGCAUGU; for B9 it is 0.00881 KA relative to UGCAUGU.

Turning to B10, the binding signal was 0.0131 KA relative to UGCAUGU. As for B11, the figure is 0.01 KA relative to UGCAUGU. Take B12: the binding signal is 0.806 KA relative to UGCAUGU. With B13, the binding signal is 0.697 KA relative to UGCAUGU.

Take B14: the binding signal is 0.00394 KA relative to UGCAUGU. The figure for B15 is 0.0117 KA relative to UGCAUGU; for B16 it is 0.0129 KA relative to UGCAUGU. In the case of B17, the binding signal was 0.735 KA relative to UGCAUGU.

Regarding B18, the binding signal was 0.0132 KA relative to UGCAUGU. B19: the binding signal was 0.0154 KA relative to UGCAUGU.

As for B20, the binding signal is 0.0103 KA relative to UGCAUGU.
